In PubChem BioAssay:
Calls of active or inactive are those of the source.

Tests used:
Albumin (Bos taurus) = Albumin (Bos taurus) (UniProt P02769); assay: compounds binding labelled BSA control protein – biochemical, small-molecule microarray, Alexa647 label, 635/667 nm fluorescence, artefact control for SMM control protein annotation, profiling panel (AID 1118); conditions: BSA-A647 binding, fluorescence 635 nm, higher = more signal;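 note: score merges 667 nm emission intensity and signal-to-noise per printed compound spot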
[1] = probe aXIP binding to arrayed compounds – biochemical, NeuroSMM set, 635/667 nm fluorescence, primary screen (AID 1119); conditions: small-molecule microarray, higher = more signal, called active from +8 up or from −8 down;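 note: probe is the protein aXip251-270 applied at 1 µg/mL to compound-printed slides; binding of probe to printed compounds measured as 667 nm fluorescence plus signal to noise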
[2] = probe aNOTCH3 binding on compound microarray – biochemical, small-molecule microarray, 635/667 nm fluorescence, primary screen (AID 1120); conditions: higher = more signal;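 note: probe is a biotin-tagged antibody raised against NOTCH3 rather than NOTCH3 protein; score merges spot fluorescence near 667 nm with spot signal to noise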
[3] = probe aNOTCH2 binding on compound microarray – biochemical, small-molecule microarray, 635/667 nm fluorescence, primary screen (AID 1121); conditions: higher = more signal;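 note: score merges feature fluorescence read at 667 nm with its signal to noise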
[4] = molecular target: Carbonic anhydrase 2 (Homo sapiens) (UniProt P00918); assay: compounds binding carbonic anhydrase 2 – biochemical, small-molecule microarray, Alexa647-labelled CAII, profiling panel (AID 1122); conditions: CAII-A647 binding fluorescence, higher = more signal
[5] = COS7 lysate on small-molecule microarray, probe aHis, 635 nm (AID 1123); conditions: COS7 cell lysate, fluorescence, higher = more signal;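 note: z-score combines 667nm fluorescence intensity with signal-to-noise per printed compound spot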
[6] = probe aLAP1 signal on lysate-treated microarray – cell lysate, small-molecule microarray, COS7 lysate, primary screen (AID 1124); conditions: probe aLAP1, fluorescence, higher = more signal;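 note: lysate comes from COS7 cells expressing LAP1 and is applied at 0.3 µg/mL; score merges spot fluorescence near 667 nm with signal-to-noise over triplicate slides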
Sam68 (KHDRBS1) = assay: compounds binding KHDRBS1 protein – biochemical, small-molecule microarray, 635 nm fluorescence, primary screen (AID 1125); conditions: higher = more signal;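 note: score merges 667 nm channel intensity with signal to noise over triplicate slides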
[7] = test system: Chordin-like protein 2 (CHRDL2); assay: compounds binding chordin-like 2 – biochemical, small-molecule microarray, 635 nm fluorescence, primary screen (AID 1126); conditions: fluorescence 635 nm, higher = more signal;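 note: printed compound slides probed with Chrdl2 protein at 4 µg/mL for 1 h at 4 C; score merges 667 nm emission intensity with signal to noise over three replicate slides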
[8] = molecular target: Concanavalin-A (Canavalia ensiformis) (UniProt P02866); assay: compounds binding concanavalin A lectin – biochemical, small-molecule microarray, Alexa647 label, 635 nm, artefact control for SMM control protein annotation, primary screen (AID 1127); conditions: ConA-A647 binding fluorescence, higher = more signal;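 note: z combines 667 nm emission intensity with signal-to-noise across three replicate slides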
[9] = compounds binding Alexa647 anti-His antibody – biochemical, small-molecule microarray, 635 nm fluorescence, artefact control for SMM control protein annotation, primary screen (AID 1128); conditions: higher = more signal;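 note: score merges feature fluorescence with signal-to-noise for each printed compound spot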
[10] = test system: Human papillomavirus type 1a E7 protein (residues 1-88); assay: HPV1a E7 small-molecule binders, primary screen, biochemical, small-molecule microarray, residues 1-88, 635 nm (AID 1129); conditions: small-molecule microarray binding, fluorescence 635 nm; higher = more signal
[11] = molecular target: Focal adhesion kinase 1 (Homo sapiens) (UniProt Q05397); assay: PTK2 protein binding on printed compound slides – biochemical, small-molecule microarray, 635/667 nm fluorescence, BSA, DTT, primary screen (AID 1130); conditions: 635 nm fluorescence, higher = more signal;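 note: composite of spot emission at 667 nm and signal to noise over triplicate slides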
[12] = test system: Fibrinogen (Alexa647-labelled); assay: Alexa647-fibrinogen binding to printed small molecules – biochemical, small-molecule microarray, 635/667 nm fluorescence, artefact control for SMM control-protein annotation, profiling panel (AID 1131); conditions: fibrinogen-A647 binding fluorescence, higher = more signal;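 note: z-score merges 667 nm fluorescence with per-spot signal-to-noise over triplicate slides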
[13] = molecular target: Follistatin (Homo sapiens) (UniProt P19883); assay: FST protein binding to printed compounds – biochemical, small-molecule microarray, 635/667 nm fluorescence, primary screen (AID 1132); conditions: 635 nm fluorescence, higher = more signal
[14] = molecular target: Fibroblast growth factor 2 (Homo sapiens) (UniProt P09038); assay: basic fibroblast growth factor binding to printed compounds – biochemical, small-molecule microarray, 635/667 nm fluorescence, primary screen (AID 1133); conditions: FGF2, fluorescence 635/667, higher = more signal
[15] = JC-1 mitochondrial potential readout, lung cancer cells – cell-based, A549, JC-1 fluorescence, basal, 24 h, 100 nL, profiling panel (AID 1138); conditions: higher = more signal;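 note: A549 lung adenocarcinoma cells under basal conditions with no added stimulus; test concentration not given here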
Lefty1 = Lefty1 protein binding to printed compounds – biochemical, small-molecule microarray, 635/667 nm fluorescence, primary screen (AID 1139); conditions: fluorescence 635/667, higher = more signal
[16] = test system: wheat germ agglutinin (Triticum aestivum), Alexa647-labelled; assay: Alexa647-WGA lectin binding to printed small molecules – biochemical, small-molecule microarray, 635/667 nm fluorescence, artefact control for SMM control-protein annotation, profiling panel (AID 1140); conditions: WGA-A647 binding, 635 nm fluorescence, higher = more signal;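 note: score merges 667 nm feature emission with signal to noise over triplicate slides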
[17] = molecular target: Luciferin 4-monooxygenase (Photinus pyralis) (UniProt P08659); assay: inhibition of purified Photinus pyralis luciferase – biochemical, luminescence, purified enzyme, 2006 set, primary screen (AID 1141); conditions: purified firefly luciferase, SteadyGlo luminescence, 30 min; higher = more signal, called active from +8 up or from −8 down;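 note: cell-free assay with purified firefly luciferase at 100 ng per well in PBS; test concentration not given here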
Luciferin 4-monooxygenase (Photinus pyralis), sequence (P08659 whole entry, looked up): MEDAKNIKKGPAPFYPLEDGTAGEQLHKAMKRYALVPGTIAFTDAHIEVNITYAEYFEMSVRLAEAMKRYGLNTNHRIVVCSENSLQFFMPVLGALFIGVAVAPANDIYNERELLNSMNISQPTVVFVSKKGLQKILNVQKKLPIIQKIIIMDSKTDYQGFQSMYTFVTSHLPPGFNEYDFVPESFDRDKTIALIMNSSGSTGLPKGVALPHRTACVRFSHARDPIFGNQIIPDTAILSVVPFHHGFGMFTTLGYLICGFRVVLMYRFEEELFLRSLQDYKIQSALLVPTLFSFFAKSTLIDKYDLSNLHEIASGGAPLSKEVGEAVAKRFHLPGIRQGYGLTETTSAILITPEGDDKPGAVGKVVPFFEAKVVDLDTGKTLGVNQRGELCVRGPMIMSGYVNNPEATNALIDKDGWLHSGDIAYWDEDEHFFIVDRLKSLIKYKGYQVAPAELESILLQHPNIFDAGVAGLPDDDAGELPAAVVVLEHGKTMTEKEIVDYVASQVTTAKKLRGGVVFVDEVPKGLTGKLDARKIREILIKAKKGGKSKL

Follistatin (Homo sapiens), sequence (P19883 whole entry, looked up): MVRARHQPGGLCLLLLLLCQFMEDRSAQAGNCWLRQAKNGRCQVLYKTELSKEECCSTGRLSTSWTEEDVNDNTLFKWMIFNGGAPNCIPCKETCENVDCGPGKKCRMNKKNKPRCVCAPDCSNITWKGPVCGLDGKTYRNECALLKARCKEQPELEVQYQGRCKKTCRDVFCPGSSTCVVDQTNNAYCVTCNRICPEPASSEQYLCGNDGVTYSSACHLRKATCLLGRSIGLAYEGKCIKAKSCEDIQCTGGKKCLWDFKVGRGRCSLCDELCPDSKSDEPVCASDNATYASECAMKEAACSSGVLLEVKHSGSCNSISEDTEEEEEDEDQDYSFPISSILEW
Concanavalin-A (Canavalia ensiformis), sequence (P02866 whole entry, looked up): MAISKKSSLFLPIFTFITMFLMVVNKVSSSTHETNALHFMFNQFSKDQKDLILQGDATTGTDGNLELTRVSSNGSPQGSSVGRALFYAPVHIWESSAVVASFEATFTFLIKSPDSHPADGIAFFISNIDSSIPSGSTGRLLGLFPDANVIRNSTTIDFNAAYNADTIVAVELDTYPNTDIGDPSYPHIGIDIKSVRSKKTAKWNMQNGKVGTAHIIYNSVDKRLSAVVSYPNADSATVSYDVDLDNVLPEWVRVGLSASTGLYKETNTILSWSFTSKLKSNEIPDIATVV
Focal adhesion kinase 1 (Homo sapiens), sequence (Q05397 whole entry, looked up): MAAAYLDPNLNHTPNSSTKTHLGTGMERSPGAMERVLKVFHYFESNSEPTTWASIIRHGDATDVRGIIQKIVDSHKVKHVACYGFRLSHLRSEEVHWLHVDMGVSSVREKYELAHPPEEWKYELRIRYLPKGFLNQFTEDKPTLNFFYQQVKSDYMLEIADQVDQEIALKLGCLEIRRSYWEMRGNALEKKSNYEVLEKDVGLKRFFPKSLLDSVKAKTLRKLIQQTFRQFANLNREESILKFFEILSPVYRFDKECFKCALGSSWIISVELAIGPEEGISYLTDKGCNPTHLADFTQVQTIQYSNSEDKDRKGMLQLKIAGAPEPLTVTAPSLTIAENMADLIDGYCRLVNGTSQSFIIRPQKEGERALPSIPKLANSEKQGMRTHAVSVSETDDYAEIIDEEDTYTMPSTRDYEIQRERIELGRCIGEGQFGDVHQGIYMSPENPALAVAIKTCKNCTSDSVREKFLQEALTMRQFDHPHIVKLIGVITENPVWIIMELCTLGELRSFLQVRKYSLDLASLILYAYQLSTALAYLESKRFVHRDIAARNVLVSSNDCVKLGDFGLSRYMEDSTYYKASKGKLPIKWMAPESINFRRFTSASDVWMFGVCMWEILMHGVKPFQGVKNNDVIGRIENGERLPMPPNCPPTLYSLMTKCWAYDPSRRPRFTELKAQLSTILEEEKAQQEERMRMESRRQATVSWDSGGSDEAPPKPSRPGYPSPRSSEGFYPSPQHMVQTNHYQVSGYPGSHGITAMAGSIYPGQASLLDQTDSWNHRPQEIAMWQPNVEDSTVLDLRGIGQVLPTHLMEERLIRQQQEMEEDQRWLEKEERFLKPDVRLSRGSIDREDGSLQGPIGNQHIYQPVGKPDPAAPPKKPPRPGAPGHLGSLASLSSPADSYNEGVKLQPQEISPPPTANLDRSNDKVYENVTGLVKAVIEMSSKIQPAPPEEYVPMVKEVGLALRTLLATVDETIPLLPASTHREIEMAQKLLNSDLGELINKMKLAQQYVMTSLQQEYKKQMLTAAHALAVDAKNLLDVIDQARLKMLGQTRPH
Fibroblast growth factor 2 (Homo sapiens), sequence (P09038 whole entry, looked up): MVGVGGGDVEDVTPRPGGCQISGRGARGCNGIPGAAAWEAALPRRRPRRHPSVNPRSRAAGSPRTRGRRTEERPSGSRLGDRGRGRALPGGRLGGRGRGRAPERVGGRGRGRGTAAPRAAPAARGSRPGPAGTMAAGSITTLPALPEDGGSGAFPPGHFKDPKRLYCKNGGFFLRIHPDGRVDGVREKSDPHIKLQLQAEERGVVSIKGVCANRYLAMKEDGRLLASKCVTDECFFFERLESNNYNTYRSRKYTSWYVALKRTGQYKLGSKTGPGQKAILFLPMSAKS
Albumin (Bos taurus), sequence (P02769 whole entry, looked up): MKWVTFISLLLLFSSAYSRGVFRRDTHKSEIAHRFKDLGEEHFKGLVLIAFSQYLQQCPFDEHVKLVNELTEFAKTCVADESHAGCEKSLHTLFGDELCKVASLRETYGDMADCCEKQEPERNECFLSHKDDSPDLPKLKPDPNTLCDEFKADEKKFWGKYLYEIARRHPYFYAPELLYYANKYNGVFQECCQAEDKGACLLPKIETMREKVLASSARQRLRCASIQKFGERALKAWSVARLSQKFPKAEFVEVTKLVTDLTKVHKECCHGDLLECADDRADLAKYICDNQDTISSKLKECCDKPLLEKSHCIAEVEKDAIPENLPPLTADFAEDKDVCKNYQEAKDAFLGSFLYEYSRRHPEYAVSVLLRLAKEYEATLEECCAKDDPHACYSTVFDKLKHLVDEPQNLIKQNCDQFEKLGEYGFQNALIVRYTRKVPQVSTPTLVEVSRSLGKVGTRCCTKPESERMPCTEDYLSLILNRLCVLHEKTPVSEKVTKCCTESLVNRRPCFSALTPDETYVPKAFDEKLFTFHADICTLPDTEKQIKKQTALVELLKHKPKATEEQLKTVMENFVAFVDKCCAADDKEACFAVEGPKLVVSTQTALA

Compound	composite z-score (Albumin (Bos taurus))	composite Z-score [1]	composite z-score [2]	composite z-score [3]	composite z-score [4]	composite z-score [5]	composite z-score [6]	composite z-score (Sam68 (KHDRBS1))	composite z-score [7]	composite z-score [8]	composite z-score [9]	composite z-score [10]	composite z-score [11]	composite z-score [12]	composite z-score [13]	composite z-score [14]	z-score [15]	composite z-score (Lefty1)	composite z-score [16]	z-score [17]
COc1ccc(O[C@H]2C=C[C@@H](C#Cc3ccccc3)O[C@@H]2CO)cc1	0.271	0.446 (inactive)	-0.0932	0.113	0.314	0.962	0.0803	-0.006	0.176	0.869	-0.0687	0.071	0.0306	0.744	0.365	0.0738	0.511	0.71	0.48	-1.67 (inactive)
CC(CCC(=O)OC[C@H]1O[C@H](C#Cc2ccccc2)C=C[C@@H]1Oc1ccc(C)cc1)=NOC[C@@H](C)[C@H](OCc1ccccc1)C(C)C	-0.607	0.35 (inactive)	-0.325	-0.226	-0.0949	1.47	-0.427	-1.2	-0.606	-1.14	0.0009	-0.849	-0.502	-1.36	-0.554	-0.625	-0.197	-0.295	-0.726	1.03 (inactive)
COc1ccc(COC(=O)NN=C2C[C@@H](O)[C@@H](O)[C@@H]3[C@@H]4C(=O)N(C5CCCCC5)C(=O)[C@@H]4CC[C@@H]23)cc1	0.157	-0.218 (inactive)	0.289	-0.0256	-0.143	0.0678	-0.253	-0.0188	-0.108	-0.35	0.123	-0.0517	0.0581	0.0695	-0.148	-0.373	0.847	-0.371	0.401	0.0242 (inactive)
CC(C)CON=C1C[C@@H](O)[C@@H](O)[C@@H]2[C@@H]3C(=O)N([C@@H](C)c4ccccc4)C(=O)[C@@H]3CC[C@@H]12	0.538	-0.293 (inactive)	-0.145	-0.153	-0.139	-0.039	-0.0296	0.132	0.417	0.0928	0.0924	0.124	-0.164	0.501	-0.319	0.114	-0.655	-0.162	0.252	0.999 (inactive)
O=C1[C@H]2CCn3c(=O)n(Cc4cc5c(cc4Cl)OCO5)c(=O)n3[C@H]2[C@H](O)[C@@H]2O[C@H]12	0.662	-0.0662 (inactive)	-0.15	-0.14	0.29	0.242	-0.14	-0.435	0.716	-0.0737	0.85	-0.542	-0.255	0.855	0.596	0.299	-0.512	0.298	0.176	-1.44 (inactive)
O=C1C[C@H](c2ccccc2)[C@H](c2ccc(Br)cc2)O1	0.275	0.372 (inactive)	-0.182	-0.117	-0.202	-0.652	-1.07	-0.179	0.143	-0.394	0.443	-0.374	0.718	-0.233	-0.126	-0.0946	-0.421	0.0985	-0.236	-1.8 (inactive)
COCOc1ccc(Br)cc1C(=O)C=Cc1ccc2c(c1)OCO2	-0.0265	1.33 (inactive)	-0.132	-0.169	-0.321	-0.576	-0.684	-0.562	0.525	-0.723	0.263	-0.396	-0.141	0.962	0.516	0.449	2.57	0.471	0.69	-2.08 (inactive)
CC(CCN1CCc2nc(-c3ccccc3)c(-c3ccccc3)cc2C1)=NOC(C)CN1CCCc2nc(C)c(C)cc21 (stereo not given)	0.682	0.944 (inactive)	0.233	-0.0278	0.369	1.09	0.506	1.29	0.219	1.08	-0.929	1.15	0.382	0.96	0.94	0.541	3.46	0.659	0.379	0.397 (inactive)
CCOC(=O)[C@H](Cc1ccccc1)NC(=O)CCC1CC(OC(=O)NCCc2ccc(F)cc2)CC2(CCCC(COC(=O)NCc3cccc(C(F)(F)F)c3)O2)O1 (stereo not given in full)	0.825	1.43 (inactive)	0.148	-0.192	0.499	2.08	0.137	1.3	0.285	1.06	0.554	1.16	0.31	0.943	0.787	0.696	0.578	1.64	0.502	0.871 (inactive)
C[C@@H](c1ccccc1)N1C(=O)[C@H]2[C@H]3[C@H](O)[C@H](O)CC(=NNC(=O)OCc4ccccc4)[C@@H]3CC[C@H]2C1=O	0.517	0.581 (inactive)	-0.0647	-0.148	-0.191	-0.231	-0.723	0.723	1.45	-0.569	-0.23	-1.01	0.37	-0.864	1.43	1.66	-0.383	1.39	-0.212	0.574 (inactive)
COc1ccc(O[C@H]2C=C[C@@H](c3ccccc3)O[C@@H]2CON=C(C)CCN2CCCc3nc(C)c(C)cc32)cc1	0.118	0.528 (inactive)	0.0225	-0.048	0.437	0.896	0.271	1.05	0.369	0.946	1.5	0.957	0.0143	0.328	0.651	0.529	1.16	0.408	0.584	0.715 (inactive)
